These results are taken from PubChem BioAssay (NCI).

Among the test systems are NCI-H23 lung; NCI-H226 lung; NCI-H322M lung; HOP-62 NSCLC; NCI-H460 lung; NCI-H522 lung; A549/ATCC NSCLC; 786-0 renal; COLO 205 colon; DU-145 prostate; K-562 leukemia; MALME-3M melanoma; MDA-MB-231 breast; RXF 393 renal; SF-295 CNS; SF-539 CNS; UACC-257 melanoma; M14 melanoma; HCT-15 colon; SF-268 CNS.
What all share (test): NCI-60 one-dose screen, 48 h (100 = growth as untreated, 0 = no growth, -100 = all killed)
Conditions in all cases: 10 µM unless noted

Compounds without any hit were thinned out: in the full panel of roughly 83,000, 20% have a hit.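 Cells were grown in 96-well plates and exposed to the test compound at a single concentration for 48 hours; results are reported as percent growth, with values below 10 considered active.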 Unmarked numbers belong to inactive results. The source made the active and inactive calls.

As to `Fc1ccc(-c2nnc(-c3c(-c4ccc(F)cc4)nc4ncccn34)o2)cc1`, the growth is 98.2% in the experiment with NCI-H23 lung; 113% with NCI-H226 lung; 105% with NCI-H322M lung; 105% with HOP-62 NSCLC; 111% in the experiment with NCI-H460 lung; 89.1% in the experiment on NCI-H522 lung. Besides, the growth is 96% in the experiment with A549/ATCC NSCLC; 93.1% in the experiment with 786-0 renal; 104% in the experiment with COLO 205 colon; 103% in the experiment with DU-145 prostate; 89.3% in the experiment with K-562 leukemia; 121% in the experiment on MALME-3M melanoma. The growth was 122% in the experiment on MDA-MB-231 breast; 97.8% in the experiment with RXF 393 renal; 93% in the experiment with SF-295 CNS; 94.4% with SF-539 CNS; 107% in the experiment on UACC-257 melanoma; 112% in the experiment on M14 melanoma. For the same compound, the growth with HCT-15 colon is 87.9%.

As for `CCN(CC)c1ccc(N=Nc2cc(Cl)ccc2Cl)c(NC(=O)CCC(=O)O)c1`, the growth with NCI-H23 lung was 101%; in the experiment with NCI-H226 lung, 98.1%; in the experiment on NCI-H322M lung, 111%; in the experiment with HOP-62 NSCLC it was 86.6%; in the experiment with NCI-H460 lung, 108%; with NCI-H522 lung, 106%. The growth is 101% with A549/ATCC NSCLC; 108% in the experiment on 786-0 renal; 106% in the experiment on COLO 205 colon; 108% in the experiment with DU-145 prostate; 98.8% with K-562 leukemia; 91.8% with MALME-3M melanoma. The growth is 81.4% in the experiment with MDA-MB-231 breast; 116% with RXF 393 renal; 105% in the experiment on SF-268 CNS; 79.9% in the experiment with SF-539 CNS; 117% in the experiment on UACC-257 melanoma; 101% in the experiment on M14 melanoma. Moreover, in the experiment with HCT-15 colon, the growth is 89.5%.

On to `COc1ccc2nc3cc(Cl)ccc3c(Nc3cc(C(C)C)c(O)cc3C)c2c1`, for which the growth in the experiment with NCI-H23 lung is 40.1%; in the experiment with NCI-H226 lung it was 79.5%; with NCI-H322M lung, 51.5%; with HOP-62 NSCLC, 58.2%; in the experiment on NCI-H460 lung, 35.3%; with NCI-H522 lung, -20.1% (active). Also, the growth in the experiment on A549/ATCC NSCLC is 14.5%; in the experiment with 786-0 renal it was 35.5%; in the experiment with COLO 205 colon, 15.7%; in the experiment on DU-145 prostate, 52.3%; with K-562 leukemia, 19.4%; with MALME-3M melanoma it was 39.3%. For the same compound, the growth in the experiment with MDA-MB-231 breast was 37.7%; with SF-268 CNS it was 64%; with SF-295 CNS it was 5.22% (active); with SF-539 CNS, 59.5%; in the experiment with UACC-257 melanoma, 47%; in the experiment with M14 melanoma, 56.2%. Moreover, the growth in the experiment on HCT-15 colon is 10.6%.

Turning to `Oc1[nH]c2ccccc2c1/C=c1/ccc2c(c1)N=C(c1cc(F)cc(F)c1)N=2`, the growth in the experiment on NCI-H23 lung was 64.3%; in the experiment on NCI-H226 lung, 85.4%; in the experiment with NCI-H322M lung it was 83.1%; with HOP-62 NSCLC, 101%; in the experiment on NCI-H460 lung, 56.9%; in the experiment on NCI-H522 lung it was 59.7%. For the same compound, the growth was 66.5% in the experiment on A549/ATCC NSCLC; 64.2% in the experiment with 786-0 renal; 96% in the experiment with COLO 205 colon; 72.1% with DU-145 prostate; 12.8% in the experiment with K-562 leukemia; 101% in the experiment on MALME-3M melanoma. Also, the growth in the experiment with MDA-MB-231 breast was 53.8%; in the experiment on RXF 393 renal, 78.5%; in the experiment on SF-268 CNS, 80.8%; in the experiment on SF-539 CNS, 90.7%; with UACC-257 melanoma, 98.7%; with M14 melanoma, 58.2%. The growth with HCT-15 colon is 31.5%.

On to `Cc1ccc(C=C2C(Cl)=C(Cl)C(Cl)=C2Cl)cc1`, for which the growth is -57.5% (active) in the experiment on NCI-H23 lung; -79% (active) with NCI-H226 lung; -37.2% (active) in the experiment with NCI-H322M lung; -58.6% (active) in the experiment on HOP-62 NSCLC; -31.3% (active) in the experiment on NCI-H460 lung; -57.2% (active) in the experiment with NCI-H522 lung. Moreover, the growth is -61.2% (active) with A549/ATCC NSCLC; -86.8% (active) with 786-0 renal; -80.3% (active) in the experiment on COLO 205 colon; -45.3% (active) with DU-145 prostate; 24.6% in the experiment on K-562 leukemia; -45.1% (active) in the experiment on MALME-3M melanoma. Besides, the growth is -6.71% (active) in the experiment on MDA-MB-231 breast; -68.6% (active) in the experiment on SF-268 CNS; -19.5% (active) in the experiment with SF-295 CNS; -84.5% (active) with SF-539 CNS; -83.2% (active) with UACC-257 melanoma; -85.8% (active) with M14 melanoma.

For the compound `CN(C)c1nc(-c2ccco2)n2nc(-c3ccco3)cc2n1`, the growth in the experiment with NCI-H23 lung was 87.9%; with NCI-H226 lung, 87.1%; in the experiment with NCI-H322M lung, 94%; in the experiment on HOP-62 NSCLC, 90.6%; in the experiment with NCI-H460 lung it was 95.5%; with NCI-H522 lung, 94.8%. The growth is 92.9% in the experiment on A549/ATCC NSCLC; 97.2% with 786-0 renal; 116% in the experiment on COLO 205 colon; 121% with DU-145 prostate; 101% with K-562 leukemia; 131% in the experiment with MALME-3M melanoma. Moreover, the growth is 74.2% in the experiment on MDA-MB-231 breast; 106% with RXF 393 renal; 118% in the experiment on SF-268 CNS; 94.7% in the experiment on SF-539 CNS; 106% with UACC-257 melanoma; 99.7% in the experiment on M14 melanoma. In the experiment with HCT-15 colon, the growth is 78.1%.

In the case of `N#CCCN(CCO)c1ccccc1`, the growth is 104% in the experiment with NCI-H23 lung; 94.6% with NCI-H226 lung; 93.7% in the experiment with NCI-H322M lung; 95% with HOP-62 NSCLC; 105% in the experiment on NCI-H460 lung; 80.6% with NCI-H522 lung. In addition, the growth in the experiment with A549/ATCC NSCLC was 98.9%; in the experiment with 786-0 renal, 96.2%; with COLO 205 colon, 104%; with DU-145 prostate, 116%; with K-562 leukemia, 98.3%; with MALME-3M melanoma, 96.8%. The growth in the experiment on MDA-MB-231 breast is 106%; in the experiment on RXF 393 renal, 105%; in the experiment on SF-268 CNS, 111%; in the experiment with SF-539 CNS it was 104%; in the experiment on UACC-257 melanoma, 99.8%; in the experiment on M14 melanoma, 102%. Besides, in the experiment on HCT-15 colon, the growth is 102%.

As to `O=c1ccn(C2CCCO2)c(=O)[nH]1` (stereo unspecified), the growth in the experiment with NCI-H23 lung was 119%; in the experiment on NCI-H226 lung, 114%; with NCI-H322M lung, 117%; with HOP-62 NSCLC it was 107%; in the experiment with NCI-H460 lung it was 106%; in the experiment on NCI-H522 lung, 98.5%. Also, the growth in the experiment on A549/ATCC NSCLC is 95.3%; in the experiment with 786-0 renal, 109%; in the experiment with COLO 205 colon, 118%; in the experiment on DU-145 prostate, 109%; with K-562 leukemia, 105%; in the experiment with MALME-3M melanoma it was 116%. The growth with MDA-MB-231 breast is 107%; in the experiment with RXF 393 renal, 111%; with SF-268 CNS, 104%; with SF-539 CNS, 91.6%; in the experiment on UACC-257 melanoma, 90.9%; in the experiment on M14 melanoma, 107%. Moreover, in the experiment on HCT-15 colon, the growth is 105%.
